Screening results from PubChem.
TCR activator = activators of T cell receptors | primary human leukocytes, anti-CD3, IL-2 HTRF, 48 h | Potency, µM (top dose mostly 9.22 µM), for the others: top-dose activation of IL-2 secretion, hits mostly activators | 330,000 tested, under 10 active | AID 504894; further: % of control where 0% means no effect
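IL-2 produced over 48 hr by a-CD3 bead-stimulated primary human leukocytes exposed to compounds was detected with a homogeneous time-resolved FRET immunoassay, 665nm acceptor signal after 320nm excitation.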
FEN1 inh = blocks human flap endonuclease 1; Potency, µM (doses to about 114 µM), for inactives: at the top dose activity change, negative = inhibition, most hits filed as inhibitors; 390,000 tested, 0.35% active; P39748; Recombinant FEN1 flap cleavage, fluorescence, 15 min; further: potency means the concentration at half of the fitted maximal effect; on the % scale 0 is the no-effect control and ±100 the full control effect; nearly all actives have a fitted effect of over 65% in size
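Enzyme 10 nM, 15 min RT preincubation with compound; start with substrate 50 nM final; reads at 0 and 15 min; qHTS titration, four-parameter Hill fit.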
PLK1 PBD inh = blocks phosphopeptide binding to human PLK1 polo-box domain | Plk1 PBD binding of FITC phosphopeptide, fluorescence polarization | Potency, µM, for inactives: max response, negative = inhibition, actives largely listed as inhibitors | 360,000 tested, 2.8% active; further: potency means the concentration at half of the fitted maximal effect; series mostly up to about 57 µM; on the % scale 0 is the no-effect control and ±100 the full control effect; nearly all actives have a fitted effect of over 65% in size
Target sequence (P53350 whole entry, looked up, the tested form may be a part): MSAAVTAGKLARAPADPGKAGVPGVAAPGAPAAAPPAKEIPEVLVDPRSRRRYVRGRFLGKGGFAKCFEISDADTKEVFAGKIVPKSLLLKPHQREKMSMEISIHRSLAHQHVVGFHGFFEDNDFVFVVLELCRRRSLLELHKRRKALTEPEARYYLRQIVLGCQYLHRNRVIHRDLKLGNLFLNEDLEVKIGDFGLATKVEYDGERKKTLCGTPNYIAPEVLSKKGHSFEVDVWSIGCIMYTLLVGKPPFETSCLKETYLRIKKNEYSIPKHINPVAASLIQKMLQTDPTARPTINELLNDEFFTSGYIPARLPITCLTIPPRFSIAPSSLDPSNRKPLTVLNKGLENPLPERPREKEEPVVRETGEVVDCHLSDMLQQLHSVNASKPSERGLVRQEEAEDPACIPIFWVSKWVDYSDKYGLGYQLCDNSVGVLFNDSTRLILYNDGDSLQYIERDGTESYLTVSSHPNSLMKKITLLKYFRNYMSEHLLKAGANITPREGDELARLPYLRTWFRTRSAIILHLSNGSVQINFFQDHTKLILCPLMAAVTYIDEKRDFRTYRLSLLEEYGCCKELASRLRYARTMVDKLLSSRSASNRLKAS
VDR inhibitor = vitamin D3 receptor (human) inhibition; P11473; VDR-SRC2-3 peptide fluorescence polarization, 2 h; 400,000 tested, 0.93% active; Potency, µM, inactives show max response, negative = inhibition, usual class: inhibitors; further: potency means the concentration at half of the fitted maximal effect; on the % scale 0 is the no-effect control and ±100 the full control effect
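Measured by FP: displacement of SRC2-3 coactivator peptide from VDR by library compounds, following a two-hour ambient incubation.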
PI5P4K alpha inh = blocks human PI5P4K alpha kinase activity; P48426; PI5P4Kalpha enzyme, ADP-Glo luminescence, 60 min; stronger effect = lower value; max response, %; 330,000 tested, 1.2% active; active means max response of -50% or lower; inconclusive means between -30% and -50%; inactive means -30% or higher; further: value at the top dose of about 77 µM; on the % scale 0 is the no-effect control and ±100 the full control effect
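Single end-point luminescence (ADP-Glo) quantified ADP from PI5P4Kalpha turnover; ATP 5 microM final, 1 h at RT, 0.1% CHAPS and 0.28 mM EGTA in HEPES pH 7.4.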
WRN helicase inh = blocks human WRN helicase. AID 651768. 360,000 tested, 0.46% active. WRN helicase unwinding, fluorescent forked duplex, kinetic. Potency, µM (top dose mostly 114 µM), for inactives: top-dose activity change, negative = inhibition, actives largely listed as inhibitors. Q14191; further: potency means the concentration at half of the fitted maximal effect; on the % scale 0 is the no-effect control and ±100 the full control effect; nearly all actives have a fitted effect of over 55% in size
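Kinetic red-fluorescence monitoring (525/598 nm) tracks WRN helicase activity after 100 nM fluorophore-quencher forked duplex and 2 mM ATP are added to 20 nM enzyme pretreated 15 min at room temperature with compound.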
Starred values were filed as active, the others as inactive; [ ] = dose if it differs, or a comment. Most compounds without a hit are left out; they make up all but 3.7% or so of the library. Unless noted, the call rests on the fitted dose curve; in most records, active means well fitted curve in the direction sought with a large enough effect; inconclusive means small, poorly fitted or top-dose-only effect, or another doubt; inactive means no such curve, though single readings can be large; an effect the other way counts as inactive or inconclusive.

Cc1ccc(NC2=Nc3ccccc3N3C2=Nc2c(c(C)nn2-c2ccccc2)C3c2ccc(O)c(O)c2)cc1 (centres undefined) was read as TCR activator -7.1%, FEN1 inh 5.7%, PLK1 PBD inh -8.2%, VDR inhibitor 3.9%, PI5P4K alpha inh -74.7* and WRN helicase inh -17.6%.
`CCn1ccc2cc(S(=O)(=O)N3CCC(C(=O)NCc4cccc(C)c4)CC3)ccc21` gave FEN1 inh -10.3% and VDR inhibitor -7.2%.
COC(=O)NC(=S)Nc1ccc(Oc2ccc(Cl)cc2Cl)c(Cl)c1 was read as TCR activator -6.3%[46.1 µM], FEN1 inh -22.2%, PLK1 PBD inh 2.99µM*, VDR inhibitor -0.2%, PI5P4K alpha inh -16.2 and WRN helicase inh -12.9%.
For O=C1CSC(=S)N1/N=C/c1cc(Br)c(O)c(Br)c1 the results were TCR activator -3.0%, FEN1 inh 22.4µM*, PLK1 PBD inh 78.6%, VDR inhibitor inconclusive, PI5P4K alpha inh -105.5* and WRN helicase inh 20µM*.
For CCOC(=O)c1c(C)[nH]c(C(=O)OC(C(=O)N(C)C)c2ccccc2)c1C (centres undefined) the results were FEN1 inh -9.7%.
COc1ccc(OC)c(Nc2ncnc3c2nc2n3CCCC2)c1 was read as FEN1 inh -17.0% and VDR inhibitor 15.1%.
`Cc1ccc([N+](=O)[O-])cc1S(=O)(=O)N1CCC(C)CC1` gave TCR activator 7.4%, FEN1 inh -0.8%, PLK1 PBD inh 37.7µM*, VDR inhibitor 1.6%, PI5P4K alpha inh -2.1 and WRN helicase inh -7.0%[57.1 µM].
Screening CC(C)(C)C(=O)Nc1cccc(C(=O)c2cccc(NC(=O)C(C)(C)C)c2)c1 returned TCR activator 8.3%, FEN1 inh 5.8%, PLK1 PBD inh 23.8µM*, VDR inhibitor -28.2%, PI5P4K alpha inh -0.9 and WRN helicase inh 3.2%.
For CCC(=O)Oc1c(Sc2ccc(C)cc2)c(C)nn1-c1ccccc1 the results were FEN1 inh -20.9% and VDR inhibitor 79.4µM*.
Screening COc1ccc(/C=C/c2nc3ccccc3c(=O)n2-c2cccc(C(F)(F)F)c2)cc1 returned FEN1 inh -14.6% and VDR inhibitor 1.1%.
For O=[N+]([O-])c1ccc(N2CCCCC2)nc1N1CCCCC1 the results were TCR activator 10.9%, FEN1 inh 11.6%, PLK1 PBD inh -7.0%, VDR inhibitor 1.6%, PI5P4K alpha inh 5.1 and WRN helicase inh 1.2%.
`S=C(c1nc2ccccc2[nH]1)N1CCOCC1` gave TCR activator 9.0%[46.1 µM], FEN1 inh -0.2%, PLK1 PBD inh 23.8µM*, VDR inhibitor inconclusive, PI5P4K alpha inh -20.8 and WRN helicase inh -0.2%.
`CCCOc1ccc(CNC(=O)CCCn2nc(C)c3sc4ccccc4c3c2=O)cc1` gave FEN1 inh -8.1% and VDR inhibitor 10.2%.
Screening Nc1ccc(Cc2ccc(C=O)cc2)cc1 returned FEN1 inh 3.9%.
`O=C(Cn1cc(COc2cc(F)cc(F)c2)nn1)c1ccc(O)cc1` gave TCR activator 6.5%, FEN1 inh -10.9%, PLK1 PBD inh -8.3%, VDR inhibitor -8.7%, PI5P4K alpha inh -0.6 and WRN helicase inh -2.4%.
`Cn1cc(/C=C2/SC(=O)N(c3ccccc3)C2=O)c2ccccc21` gave TCR activator -4.3%, FEN1 inh -1.1%, PLK1 PBD inh -7.3%, VDR inhibitor -11.7%, PI5P4K alpha inh -0.2 and WRN helicase inh -1.0%.
CO/N=C/C(=N\Nc1ccc(C)cc1)C(=O)c1ccc(OC)cc1 was read as TCR activator 0.0%, FEN1 inh -10.5%, PLK1 PBD inh -3.1%, VDR inhibitor 5.4%, PI5P4K alpha inh 32.1 and WRN helicase inh -11.8%.
Screening Cc1ccc(NC(=O)Cn2cc(C(=O)c3ccco3)c3ccccc32)c(C)c1 returned FEN1 inh -8.9% and VDR inhibitor -1.6%.
Screening COc1cc(/C=C2\C(=O)N(c3cccc(C(=O)O)c3)N=C2C)ccc1OCc1ccccc1 returned PLK1 PBD inh 1.06µM*, PI5P4K alpha inh -7.6 and WRN helicase inh 2.67µM*.
For O=[N+]([O-])c1ccc2c(c1N1CCCCC1)=NC1(CCCCC1)[N+]=2[O-] the results were TCR activator 2.0%, FEN1 inh -19.5%, PLK1 PBD inh 21.2µM*, VDR inhibitor -9.2%, PI5P4K alpha inh -52.7* and WRN helicase inh -16.2%.
For c1nc(NCCN2CCOCC2)c2cc(-c3ccoc3)ccc2n1 the results were VDR inhibitor 44.7µM*.
Screening CCc1cccc(C)c1NC(=O)CCn1nc(C)c2c(C)n(-c3ccccc3)nc2c1=O returned FEN1 inh 3.3% and VDR inhibitor -0.3%.
`CCOC(=O)c1c(NS(=O)(=O)Cc2ccccc2)sc2c1CCCC2` gave TCR activator -1.6%, FEN1 inh -0.4%, PLK1 PBD inh inconclusive, VDR inhibitor 6.5% and WRN helicase inh -13.1%.
For CC(Sc1cccc[n+]1[O-])C(=O)NC1CCCCC1C (centres undefined) the results were TCR activator -2.3%, FEN1 inh -4.5%, PLK1 PBD inh 23.8µM*, VDR inhibitor -16.7%, PI5P4K alpha inh -19.3 and WRN helicase inh 1.3%.
`CCOC(=O)c1cccc(NC(=O)Cn2ncc3c(=O)oc4ccccc4c32)c1` gave FEN1 inh -3.7% and VDR inhibitor -10.3%.
`CCCn1c(N)c(C(c2ccc(OC)cc2)N2CCN(c3ccccc3)CC2)c(=O)[nH]c1=O` (centres undefined) gave TCR activator -2.0%, FEN1 inh 4.8%, PLK1 PBD inh -24.8%, VDR inhibitor 56.2µM*, PI5P4K alpha inh 0.1 and WRN helicase inh -3.7%.
Screening O=[N+]([O-])c1ccccc1SN(Cc1ccccc1)c1ccccn1 returned TCR activator -4.2%[46.1 µM], FEN1 inh 13.0%, PLK1 PBD inh 11.9µM*, VDR inhibitor -8.4%, PI5P4K alpha inh 10.2 and WRN helicase inh -10.0%.
`O=C1c2ccccc2C(=O)N1CCCc1nc(-c2ccc(Cl)cc2)no1` gave TCR activator 6.6%, FEN1 inh -9.5%, PLK1 PBD inh -4.1%, VDR inhibitor -27.3%, PI5P4K alpha inh -0.1 and WRN helicase inh -1.1%.
`COc1ccc(OC)c(CCNC(=O)CCc2cn(Cc3cc(C)ccc3C)c3ccccc23)c1` gave FEN1 inh -14.0% and VDR inhibitor 9.8%.
Screening O=C(CN1C(=O)S/C(=C\c2ccc(Cl)cc2)C1=O)NC1C=CS(=O)(=O)C1 (centres undefined) returned TCR activator -8.7%, FEN1 inh -11.3%, PLK1 PBD inh 18.9µM*, VDR inhibitor inconclusive, PI5P4K alpha inh -18.2 and WRN helicase inh 7.1%.
